# In PubChem BioAssay (Tox21):
# Values joined by “and” are separate entries in the source; they are usually repeats but may differ in a detail not shown here. Identical values can stand only once. Inconclusive results are not listed. Entries that show only a call come without a potency. Active and inactive are the calls of the source. Calls come from the whole dose curve; as a rule, active = well fitted inhibition curve with a large enough effect in the repeat runs; inconclusive = weak or mixed curves; inactive = flat fitted curve, though single readings scatter.
# Test: qHTS assay to identify small molecule HDAC inhibitors (AID 1259364); note: nearly all actives have a fitted effect of over 45% in size
# Conditions: HCT-116 HDAC-Glo I/II luminescence, 2 h; series mostly up to 92.4 µM
# Text: U.S. Tox21 Program National Center for Advancing Translational Sciences [NCATS] NIH Chemical Genomics Center [NCGC] U.S. Environmental Protection Agency [EPA] National Institutes of Environmental Health Sciences [NIEHS] National Toxicology Program [NTP] U.S. Food and Drug Administration [FDA] Tox21 Assay Overview: Histone deacetylases (HDACs) are a group of epigenetic enzymes that regulate gene expression by histone deacetylation. HDACs are capable of introducing epigenetic modifications and such aberrations contribute to the onset and progression of several human diseases, thus making HDACs a popular therapeutic target. For identifying endogenous class I/II HDAC inhibitors a homogenous, luminogenic HDAC I/II cell based assay was used to measure the relative activity of class I and II HDACs from cells. Wild type HCT-116 cells were used to screen Tox21 libraries for identifying class I/II HDAC inhibitors.
# Tox21 Assay Protocol Summary: HCT-116 cells were dispensed at 1,500 per well in 5uL of culture medium into white solid bottom 1536-well plates (Greiner Bio-One, Monroe, NC) using a Multidrop Combi (Thermo Scientific, Waltham, MA) dispenser. The assay plates were incubated at 37 C and 5% CO2 for an overnight, and then 23nL of compounds dissolved in DMSO and positive control were transferred using a Pintool station (Wako, San Diego, CA). The assay plates were incubated at 37C and 5% CO2 for 2hr. After compound treatment, 4uL of HDAC-Glo reagent (Promega Corporation, Madison, WI) was added to each well of the assay plates using Flying Reagent Dispenser (FRD, Aurora Discovery, San Diego, CA) and incubated the assay plates at room temperature for 30min. The luminescence signal was quantified using a ViewLux plate reader (Perkin Elmer, Shelton, CT).
# Potency is the fitted concentration of half-maximal effect.
row,SMILES,Potency
1,C#CCN(C)[C@H](C)Cc1ccccc1,inactive
2,CCCN(CCC)c1c([N+](=O)[O-])cc(C(F)(F)F)cc1[N+](=O)[O-],inactive
3,Cc1[nH]c(=O)n(C(C)(C)C)c(=O)c1Cl,inactive
4,O=c1ccc(=O)[nH][nH]1,inactive
5,CN(C)[C@@H]1C(=O)C(C(N)=O)=C(O)[C@@]2(O)C(=O)C3=C(O)c4c(O)cccc4[C@@](C)(O)[C@H]3C[C@@H]12,inactive
6,CC(=O)C=C(C)C,inactive
7,CC(C)=C[C@@H]1[C@@H](C(=O)OCc2coc(Cc3ccccc3)c2)C1(C)C,inactive
8,CN1C(=O)CN=C(c2ccccc2)c2cc(Cl)ccc21,inactive
9,COC(=O)NS(=O)(=O)c1ccc(N)cc1,inactive
10,CC(C)OC(=O)Nc1cccc(Cl)c1,15.1 µM (active) and 13.7 µM (active)
11,CCOP(=S)(OCC)Oc1cnc2ccccc2n1,inactive
12,[O-][Cl+2]([O-])O,inactive
13,Cn1cc(-c2ccccc2)c(=O)c(-c2cccc(C(F)(F)F)c2)c1,inactive
14,CCCCCCCCCCCC#N,inactive
15,Cc1cc(-c2cc(C)c(N)c(C)c2)cc(C)c1N,inactive
16,NCC(O)c1ccc(O)cc1 (stereo not given),inactive
17,COC(=O)c1ccccc1N,inactive
18,C=CC(N)=O,inactive
19,Cc1ccc(N)cc1Cl,inactive
20,CCNc1nc(NC(C)(C)C)nc(SC)n1,inactive

row,SMILES,Potency
1,Nc1c(Cl)c(Cl)nc(C(=O)O)c1Cl,inactive
2,COc1ccc2c3c1O[C@H]1[C@@H](O)C=C[C@H]4[C@@H](C2)N(C)CC[C@@]341,inactive
3,CCOC(=O)c1ccccc1C(=O)OCC,inactive
4,CCCN(CCC)N=O,inactive
5,CCCCOC(=O)c1ccccc1C(=O)OCCCC,inactive
6,O=c1[nH]c(=O)[nH]c(=O)[nH]1,inactive
7,Cc1cc(Cl)ccc1O,inactive
8,C#CC(C)(C)NC(=O)c1cc(Cl)cc(Cl)c1,inactive
9,Nc1ccccc1C(=O)O,inactive
10,Cc1ccccc1O,inactive
11,CN(C)N=O,inactive
12,NCCc1ccc(O)cc1,inactive
13,O=C(O)c1ccccn1,inactive
14,c1cc2c3c(cccc3c1)CC2,inactive
15,O=NN1CCCCCCC1,inactive
16,BrCCBr,inactive
17,COCCl,inactive
18,C[C@]12CC[C@H]3[C@@H](CC[C@@]45O[C@@H]4C(O)=C(C#N)C[C@]35C)[C@@H]1CC[C@@H]2O,inactive
19,CCC(C)(CC)c1cc(NC(=O)c2c(OC)cccc2OC)on1,inactive
20,C=C(C)CCl,inactive
